“And” between values parts separate entries of the source, which are not always exact repeats. Equal entries are not always repeated. Some structures have more than one record in an assay (separate samples or runs), and their calls can disagree. The source made the active and inactive calls. How the source made its calls: active means hit-call score of the fitted dose curve at least 0.9, where 1 is the maximum; inactive means score below 0.9.
Experiments:
[1] = read-out: Plasminogen activator inhibitor-1 (PAI1), SERPINE1 (gene 5054); assay: BSK_MyoF_PAI1: BioMAP Diversity Plus: MyoF Assay for Plasminogen activator inhibitor-1 (PAI1) Biomarker Activity (AID 2284256); conditions: primary human lung fibroblasts
Method in brief: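 Activity reflects increased PAI-1, determined by ELISA and compared with DMSO, in human lung fibroblasts treated for 24 h.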

[2] = read-out: Collagen I, COL1A1 (gene 1277); assay: BSK_hDFCGF_CollagenI: BioMAP Diversity Plus: hDFCGF Assay for Collagen I Biomarker Activity (AID 2284250); conditions: primary human foreskin fibroblasts
Method in brief: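 Collagen I ELISA, primary human foreskin fibroblasts, 24 h chemical exposure, DMSO = negative control/baseline, positive fitting direction.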

[3] = read-out: Interferon-inducible T-cell alpha chemoattractant (ITAC), CXCL11 (gene 6373); assay: BSK_hDFCGF_ITAC: BioMAP Diversity Plus: hDFCGF Assay for Interferon-inducible T-cell alpha chemoattractant (ITAC) Biomarker Activity (AID 2284251); conditions: primary human foreskin fibroblasts
Method in brief: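 Measured by ELISA, the chemokine level serves as the endpoint in human skin fibroblast primary cultures 24 h after compound addition. Increases relative to DMSO-treated wells define activity.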

[4] = read-out: Plasminogen activator inhibitor-1 (PAI1), SERPINE1 (gene 5054); assay: BSK_KF3CT_PAI1: BioMAP Diversity Plus: KF3CT Assay for Plasminogen activator inhibitor-1 (PAI1) Biomarker Activity (AID 2284252); conditions: primary human keratinocytes with fibroblasts
Method in brief: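 Cells (human keratinocytes co-cultured with foreskin fibroblasts) are exposed to test chemical for 24 h. PAI-1 is then measured by ELISA and analysed for signal gain against DMSO.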

[5] = read-out: Monocyte Chemoattractant Protein-1 (MCP1), CCL2 (gene 6347); assay: BSK_IMphg_MCP1: BioMAP Diversity Plus: IMphg Assay for Monocyte Chemoattractant Protein-1 (MCP1) Biomarker Activity (AID 2284253); conditions: primary human endothelial cells with macrophages
Method in brief: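 ELISA readout of MCP-1 at 24 hours in IMphg co-cultures of venular endothelial cells and macrophages, normalised to DMSO; parallel cultures stained with sulforhodamine B for overt cytotoxicity.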

[6] = read-out: Interleukin-8 (IL8), CXCL8 (gene 3576); assay: BSK_KF3CT_IL8: BioMAP Diversity Plus: KF3CT Assay for Interleukin-8 (IL8) Biomarker Activity (AID 2284254); conditions: primary human keratinocytes with fibroblasts
Method in brief: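 ELISA detection of IL-8 from a human skin co-culture, keratinocytes with foreskin fibroblasts, at 24 h following chemical exposure, with gain of signal scored against DMSO controls.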

[7] = read-out: Macrophage Inflammatory Protein-1 Alpha (MIP1a), CCL3 (gene 6348); assay: BSK_IMphg_MIP1a: BioMAP Diversity Plus: IMphg Assay for Macrophage Inflammatory Protein-1 Alpha (MIP1a) Biomarker Activity (AID 2284255); conditions: primary human endothelial cells with macrophages
Protocol: BSK_IMphg is a cell-based, multiplexed-readout assay that uses venular endothelial cells and macrophages, a human vascular primary cell, with measurements taken at 24 hours after chemical dosing in a microplate: 96-well plate.BSK_IMphg_MIP1a is an assay component measured in the BSK_IMphg assay. It measures MIP-1a antibody related to regulation of gene expression using ELISA technology.Data from the assay component BSK_IMphg_MIP1a was analyzed at the endpoint, BSK_IMphg_MIP1a, in the positive analysis fitting direction relative to DMSO as the negative control and baseline of activity. Using a type of binding reporter, gain or loss-of-signal activity can be used to understand protein changes. To generalize the intended target to other relatable targets, this assay endpoint is annotated to the 'cytokine' intended target family, where the subfamily is 'inflammatory factor'.
The levels of cell surface (or secreted, indicated by the prefix "s") biomarker endpoints were measured by ELISA. Overt cytotoxicity to cells in confluent adherent cultures (all systems other than the BT system) was assessed by measuring total protein levels using sulforhodamine B (SRB) staining in parallel cultures at the time of biomarker measurements, indicated as SRB endpoints. For proliferation assays for adherent cell types, individual cell types are cultured at sub-confluence and relative cell numbers quantified by SRB staining at time points optimized for each system (48 h: 3C and CASM3C systems; 72 h: BT and HDF3CGF systems; 96 h: SAg system). SRB was performed by staining cells with 0.1% SRB after fixation with 10% TCA and reading wells at 560 nm.Viability and proliferation of PBMC (T cells) was quantified by Alamar Blue reduction for the SAg and BT systems. For PBMC viability (referred to as PBMC Cytotoxicity within the assay endpoint names), cells were plated (75,000/well in a 96-well plate) and then chemical samples added for 1 h before addition of activators, SEB and TSST-1 (20 ng/mL final concentration each). Cells were incubated for 90 h. Then, Alamar Blue (20 uL/well) (Invitrogen, Cat DAL1100) was added for 6 h, and the plates were read with a fluorescence microplate reader at 546/580 nm (excitation/emission). For PBMC proliferation, cells were plated and activated as above but incubated for only 16 h prior to addition of Alamar Blue. Plates were read after 6 h.

CD69, CD69 (gene 969) = assay: BSK_IMphg_CD69: BioMAP Diversity Plus: IMphg Assay for CD69 Biomarker Activity (AID 2284257); conditions: primary human endothelial cells with macrophages
Method in brief: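 Readout is ELISA for CD69 in primary human venular endothelial cell/macrophage co-culture, taken at 24 h post-dosing. SRB staining of parallel cultures gauged overt cytotoxicity; signal increase versus DMSO defined activity.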

[8] = read-out: Eotaxin 3, CCL26 (gene 10344); assay: BSK_BF4T_Eotaxin3: BioMAP Diversity Plus: BF4T Assay for Eotaxin 3 Biomarker Activity (AID 2284258); conditions: primary human bronchial epithelial cells with fibroblasts
Method in brief: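 ELISA measurement of Eotaxin-3 after 24 h chemical exposure in a bronchial epithelial/dermal fibroblast co-culture, with DMSO as baseline. Parallel SRB staining (0.1% SRB after 10% TCA fixation, 560 nm) flagged overt cytotoxicity.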

[9] = read-out: Monocyte Chemoattractant Protein-1 (MCP1), CCL2 (gene 6347); assay: BSK_BF4T_MCP1: BioMAP Diversity Plus: BF4T Assay for Monocyte Chemoattractant Protein-1 (MCP1) Biomarker Activity (AID 2284259); conditions: primary human bronchial epithelial cells with fibroblasts
Method in brief: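 MCP-1 ELISA readout taken 24 h after dosing in the BF4T system (bronchial epithelial cells plus dermal fibroblasts). Parallel SRB total-protein staining flagged cytotoxicity; DMSO served as baseline, positive fitting direction.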

Measured: AC50

Oc1c(Cl)c(Cl)c(Cl)c(Cl)c1Cl
active: [1] 7.45 µM

O=S(=O)(O)C(F)(F)C(F)(F)C(F)(F)C(F)(F)F
inactive: [2] | [3] | [4] | [5] | [6] | [7] | [1] | CD69, CD69 (gene 969) | [8] | [9]

COc1ccc(O)c(C(C)(C)C)c1
inactive: [2] | [3] | [4] | [6]

O=S(=O)(O)C(F)(F)C(F)(F)C(F)(F)C(F)(F)C(F)(F)C(F)(F)F
inactive: [2] | [3] | [4] | [5] | [6] | [7] | [1] | CD69, CD69 (gene 969) | [8] | [9]

O=C(O)C(F)(F)C(F)(F)C(F)(F)C(F)(F)C(F)(F)C(F)(F)C(F)(F)C(F)(F)F
active: [3] 47.9 µM and 47.8 µM | [4] 48.2 µM and 41.7 µM | CD69, CD69 (gene 969) 49.9 µM and 48.7 µM | [8] 17 µM and 15.5 µM | [9] 21.7 µM and 34.2 µM
inactive: [2] | [5] | [6] | [7] | [1]

O=C(O)C(F)(F)C(F)(F)C(F)(F)C(F)(F)C(F)(F)F
inactive: [2] | [3] | [4] | [5] | [6] | [7] | [1] | CD69, CD69 (gene 969) | [8] | [9]

O=C(O)C(F)(F)C(F)(F)C(F)(F)C(F)(F)C(F)(F)C(F)(F)C(F)(F)C(F)(F)C(F)(F)F
active: [3] 19 µM and 22 µM | [4] 41.7 µM and 33.4 µM | [5] 46.9 µM and 53.7 µM | [6] 44.9 µM | [7] 47 µM and 33.7 µM | [1] 46.7 µM and 54.8 µM | CD69, CD69 (gene 969) 45.3 µM and 42 µM | [8] 9.59 µM and 12.1 µM | [9] 9.32 µM and 8.22 µM
inactive: [2] | [6]

NS(=O)(=O)C(F)(F)C(F)(F)C(F)(F)C(F)(F)C(F)(F)C(F)(F)C(F)(F)C(F)(F)F
inactive: [2] | CD69, CD69 (gene 969)
active: [3] 8.34 µM and 8.29 µM | [4] 40.7 µM and 21.7 µM | [5] 45.2 µM and 50.4 µM | [6] 37.2 µM and 22.3 µM | [7] 54.8 µM and 43.3 µM | [1] 46.3 µM and 55.1 µM | CD69, CD69 (gene 969) 10 µM | [8] 20.4 µM and 12.6 µM | [9] 47.9 µM and 42 µM

Sc1ccccc1
inactive: [1]

Reference: PubChem BioAssay (EPA / NIEHS)
